High-throughput results: PubChem, National Center for Advancing Translational Sciences (NCATS)
Shown are actives, neighbours in structure and some others; about 6.1% of the full set was active somewhere.
D1 ag = agonists of human D1 dopamine receptor; 360,000 tested, 1% active; P21728; activation, % at 2 µM; HEK293 T-REx D1 cells, calcium flux, agonist mode; in the data active = activation above about 30%
Target sequence (P21728 whole entry, looked up): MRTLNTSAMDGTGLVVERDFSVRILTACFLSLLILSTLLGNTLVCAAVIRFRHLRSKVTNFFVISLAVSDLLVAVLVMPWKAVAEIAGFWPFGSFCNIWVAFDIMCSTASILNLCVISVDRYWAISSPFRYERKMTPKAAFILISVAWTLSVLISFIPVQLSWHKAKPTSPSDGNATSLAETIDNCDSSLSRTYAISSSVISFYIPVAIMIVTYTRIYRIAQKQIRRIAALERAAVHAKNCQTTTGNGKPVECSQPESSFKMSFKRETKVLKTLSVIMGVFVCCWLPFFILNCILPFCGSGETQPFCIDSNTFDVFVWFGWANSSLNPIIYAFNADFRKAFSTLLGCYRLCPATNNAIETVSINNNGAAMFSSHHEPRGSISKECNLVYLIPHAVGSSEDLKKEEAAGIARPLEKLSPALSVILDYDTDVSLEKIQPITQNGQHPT
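Tetracycline-induced HEK293 TREx D1 cells, force-coupled to calcium signalling, were dye-loaded with a no-wash calcium kit. Compound was pin-added after a 10 s baseline. Fluorescence was read kinetically at 1 cycle/s for 180 s, with calcium rises flagged as agonism.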
ERG Ets-DNA blk = inhibitors of human ERG Ets domain-DNA interaction; P11308; fluorescence polarization, His-ERG Ets domain / labelled DNA; Potency, µM (highest dose often 76.9 µM), most hits filed as inhibitors; 370,000 tested, 0.028% active; active = well fitted inhibition curve with a large enough effect in the polarisation, with a control signal flat; the % refers to the polarisation;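 note: polarization taken with two DNA probes labelled with fluorescein and Texas red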
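His-tagged ERG Ets domain (1 uM in the protein solution; 300mM KCl, 50mM Tris-HCl, 1mM EDTA, 1mM DTT, pH 7.5) received compound, then a probe mix of 5 nM fluorescein-DNA and 100nM Texas-615-DNA. Fluorescence polarization was read for both dyes.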
DRD3 agonist = D3 dopamine receptor (human) agonism; P35462; D3R DiscoveRx beta-arrestin cells, luminescence, 90 min; max activation, %; 410,000 tested, 0.58% active; AID 652048; in the data active = max activation above about 30%
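Agonist mode: compounds and dopamine controls were applied to plated cells for 90 min at 37 degrees C after an overnight attachment at 1500 cells/well. Luminescent read-out followed 30 - 60 minutes at room temperature with DiscoveRx detection reagent.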
D3 antag = antagonists of human D3 dopamine receptor; D3R cells, DiscoveRx beta-arrestin luminescence, antagonist mode; active compounds read low; max response, negative = inhibition, %; 360,000 tested, 2.5% active; AID 652054; in the data active = max response below about -50%
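Cells expressing the human receptor were seeded at 1500 cells/well, incubated overnight at 37 degrees C in 5% CO2, then exposed to library compounds with dopamine controls for 90 minutes at 37 degrees C before luminescent detection.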
D1 antagonist = human D1 dopamine receptor antagonism | P21728 | activity change, negative = inhibition, % at 10 µM | HEK293 TREx D1 cells, calcium flux, dopamine EC80; active compounds read low | AID 504652 | 360,000 tested, 3.2% active; in the data active = activity change below about -30%
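HEK293 T-REx cells expressing inducible, force-coupled D1 receptor; no-wash Ca dye, 30–90 min RT. Cmpd → 180 s read at 1 Hz → EC80 DA → 180 s read.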
D1 PAM = enhances dopamine response at the human D1 receptor | potentiation, % at 10 µM | 360,000 tested, 0.036% active | HEK293 TREx D1 cells, calcium flux, dopamine EC20 potentiation | P21728; in the data active = potentiation above about 30%
Hits are given with their value; n = inactive; u = inconclusive; x = no result shown.

SMILES	D1 ag	ERG Ets-DNA blk	DRD3 agonist	D3 antag	D1 antagonist	D1 PAM
CCOC(=O)c1c(-c2ccc(C)o2)csc1NC(=O)CN1CCCCC1	n	n	n	n	n	n
Cc1ccc(OCCOCCN2CCCC2)c(Br)c1	n	n	n	u	n	n
O=S(=O)(NCC(c1cccnc1)N1CCN(Cc2ccccc2)CC1)c1ccc(F)cc1 (stereo not given)	n	n	n	n	n	n
Cc1cc(C(=O)Nc2ccc3c(c2)OCCO3)ccc1[N+](=O)[O-]	n	n	n	-62	n	n
N#C/C(=C/c1ccc(-c2ccc(S(N)(=O)=O)cc2)o1)c1nc2ccccc2s1	265	u	n	n	n	n
CC(=O)Oc1c(C)cc(Cl)cc1C(=O)Nc1ccc([N+](=O)[O-])cc1Cl	34	n	n	n	n	n
CCN(CCCNC(=O)c1cc2cc3ccc(OC)cc3nc2s1)c1ccccc1	n	n	n	x	n	n
O=C1C=C(c2cccc3c2sc2ccccc23)C[C@@H](c2ccc(F)cc2)C1	n	n	n	n	x	n
CCc1cc(C)cc(OCCOc2ccccc2/C=N/NC(C)=O)c1	n	n	n	n	n	n
Cc1ccc(-c2nn(CC(=O)NC3CCCCC3)c3c2cnc2ccccc23)cc1	n	n	n	x	n	n
c1ccc2[nH]c3cc4ncnc4cc3nc2c1	33	n	n	n	n	n
CN(CCC1CCOCC1)C(=O)CC1C(=O)NCCN1Cc1c(F)cccc1Cl (stereo not given)	n	n	n	n	-52	n
C#CCOCCOCCOCCNc1nc(N2CCN(C(=O)CCCCCCCCCCNC(=O)[C@H](CCCCN)n3cc(CCO)nn3)CC2)nc(N2CCN(C(=O)CCCCCCCCCCNC(=O)[C@H](CCCCN)n3cc(CCCC(=O)O)nn3)CC2)n1	n	n	n	n	n	n
O=C(CN1C(=O)CCS(=O)(=O)c2ccccc21)NCCc1ccccc1	n	n	n	n	n	n
COc1ccccc1-c1cnnc(N/N=C/c2ccc(-c3cccc(Br)c3)o2)n1	n	n	57	n	n	n
CC(C)(C)c1cc(CN2CCOCC2)c(C(=O)O)o1	n	n	n	-81	n	n
CC(C)CNC(=S)NC1CC2CCCC(C1)N2Cc1cccs1 (stereo not given)	n	x	n	-76	n	n
O=C(CC(c1ccccc1)c1ccccc1O)NCCN1CCOCC1 (stereo not given)	n	n	n	-55	-53	n
CC(NC(=O)C1CCCN(S(=O)(=O)c2cccc3nonc23)C1)c1ccccc1 (stereo not given)	n	x	n	-61.2	n	n
NC(=O)NC(=O)COC(=O)c1ccc(Cl)c(S(=O)(=O)N(Cc2ccccc2)c2ccc(Cl)cc2)c1	n	n	n	n	n	n
CCCCC[C@@H]1CCCCC[C@@H](O)C[C@@H](O)[C@@H](O)/C=C/C(=O)O1	x	x	n	n	x	x
CCC(CO)Oc1cc(NC(=O)c2cccc([N+](=O)[O-])c2)c2ncn(C(C)C)c2c1 (stereo not given)	x	n	n	n	x	x
Cc1ccc(NC(=O)COC(=O)Cn2cnc3ccccc32)cc1S(=O)(=O)N(C)C	n	x	n	n	-85	n
Cc1ccc(Nc2nnc(C3C(=O)N(C)C4(C)CC3c3cc(Br)ccc3O4)s2)cc1 (stereo not given)	36	x	n	n	n	n
COc1ccc(N(Cc2cc3ccccc3[nH]c2=O)S(=O)(=O)c2ccccc2)cc1	n	n	n	n	n	n
SMILES	D1 ag	ERG Ets-DNA blk	DRD3 agonist	D3 antag	D1 antagonist	D1 PAM
CCCCN(CC)CCCNC(=O)c1cc2cc3ccc(C)cc3nc2o1	n	n	n	n	n	n
COc1ccc(NS(=O)(=O)c2cccs2)c(OC)c1	n	n	n	n	n	n
Oc1ccc(-c2csc(Nc3ccccn3)n2)cc1	n	n	n	n	-79	n
COc1c(NC(C)=O)c2c(c([N+](=O)[O-])c1OC)C(=O)OC2	x	n	n	n	x	x
COc1ccc([C@H]2CC(=O)C=C(c3cc4ccccc4s3)C2)cc1OC	n	n	32	n	-48	n
O=C(C1CCCCC1)N1CCCC(c2nc3c(nnn3Cc3ccccc3)c(=O)[nH]2)C1 (stereo not given)	n	n	n	-108	n	n
